# Compounds with a hit are over-represented: about 4.6% of the library has one in this group of screens.
# NALP3 yeast inh: NALP3 inhibition in yeast. Yeast reconstituted NLRP3/ASC/caspase-1, beta-gal luminescence, 24 h. inhibition, % at 10 µM. hit rate 0.39% among 330,000;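 active = inhibition of 50% or more; inactive = inhibition below 50%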;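 also: plate controls were induced DMSO wells for no effect and uninduced yeast grown without galactose for full effect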
# TIM10 inh: TIM10 yeast growth inhibition; inhibition, % at 10 µM; S. cerevisiae TIM10 strain growth, BacTiter-Glo luminescence, 24 h; hit rate 1.4% among 330,000;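 active = inhibition of 40% or more at the single tested concentration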;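 also: wild-type TIM10 isogenic control strain grown at permissive 25 °C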
# tim23-1 inh: tim23-1 yeast growth inhibition | S. cerevisiae tim23-1 growth, BacTiter-Glo luminescence, 24 h | hit rate 1.3% among 330,000 | inhibition, % at 20 µM | AID 463212;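 active = growth inhibition of the mutant yeast at or above 50%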;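 also: temperature-sensitive mutant grown at 25 °C; plate controls were DMSO-treated mutant yeast for no effect and medium wells lacking yeast for full effect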
# SKKanGAS inh: inhibitors of SKKanGAS S. pyogenes growth in kanamycin (SK-promoter or general growth effect) | hit rate 1.3% among 300,000 | inhibition, % at 7.5 µM | BacTiter-Glo, 6 h;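 active = mean replicate score, as percent of positive control median, at least 50; inconclusive = mean below 50 but one replicate at or above 50; inactive = mean and every replicate below 50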;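 also: strain carries kanamycin resistance gene driven by streptokinase promoter and grows in 40 µg/ml kanamycin; loss of luminescence reflects streptokinase promoter inhibition or plain growth inhibition; 0% = median of DMSO wells and 100% = positive control at its reference dose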
# tim10-1 inh: inhibits growth of tim10-1 mutant yeast | S. cerevisiae tim10-1 ts strain growth, BacTiter-Glo, 24 h | inhibition, % at 20 µM | hit rate 2.2% among 330,000;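 active = inhibition of at least 40%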;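 also: mutant grown at 25 °C; 0% = DMSO wells with yeast and 100% = wells holding no yeast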
# * marks the source's active call; other numbers are inactive results; ? = inconclusive; nt = no result shown.
SMILES,NALP3 yeast inh,TIM10 inh,tim23-1 inh,SKKanGAS inh,tim10-1 inh
O=C(/C=C/c1ccco1)c1ccc(O)cc1,25,21,11,-9,30
COc1ccc(C(=O)CC(=O)C(=O)Nc2ccccc2C(F)(F)F)cc1,18,0,10,85*,15
O=C(O)c1ccc(N/N=C/c2ccc(-c3ccc(Cl)cc3Cl)o2)cc1,17,-49,24,84*,-32
COc1cccc(C(=O)N2CCN(Cc3nc(CC4CC4)no3)CC2)c1,-11,-7,-6,10,13
O=C(N/N=C/c1c[nH]c2ccccc12)c1[nH]c2ccc(Br)cc2c1-c1ccccc1,nt,nt,nt,73*,nt
COc1ccc(NC(=O)COC(=O)c2c3c(nc4ccccc24)CCCC3)cc1,22,20,1,9,21
Cc1cc(C)c(NC(=O)CCc2c(C)noc2C)c(C)c1,6,1,9,nt,5
CCOc1cccc(/C=C/c2ccc3cccc(O)c3n2)c1O,-8,28,32,107*,28
COc1ccc(C(=O)Nc2ccc(S(=O)(=O)N3CCN(C)CC3)cc2)cc1,20,5,-9,1,5
Cc1ccc(C)c(N=Nc2ccc(O)c3ncccc23)c1,17,7,0,92*,33
Cc1ccc(-c2csc3ncnc(Oc4ccc5c(C)cc(=O)oc5c4)c23)cc1,25,13,13,12,23
CC(=O)OCC1=C(C(=O)O)N2C(=O)C(NC(=O)Cn3nc(C(F)F)c(Cl)c3C)C2SC1 (configuration not stated),18,4,8,109*,-3
NCCCn1c(C(=O)c2cc(Cl)c(N)c(Cl)c2)c2ccc([N+](=O)[O-])cc2[n+]1[O-],23,0,-13,63*,13
COc1ccc(-c2nc(NC(=O)C3CC(=O)N(c4ccc5c(c4)OCCO5)C3)sc2C)cc1 (configuration not stated),10,18,22,55*,24
CCCCCn1c(-c2ccco2)nc2nc3ccccc3nc21,26,33,40,11,13
O=C(Nc1ccccc1)O[C@@H]1C[C@H]2CCC(=O)N3CC[C@@H](C1)[C@@H]23,3,10,11,5,-7
O=C(NCC(=O)N1CCN(Cc2ccccc2)CC1)c1ccc(Br)o1,7,-5,-5,-3,-11
Cc1c(C(=O)Nc2ccc3c(c2)OCCO3)sc2nc(-c3ccccc3)cn12,22,-19,19,70*,-39
Cc1cc(C)nc(N/N=C/c2cc(Br)ccc2O)n1,38,-4,26,69*,-31
O=C(N/N=C/c1cc(Cl)ccc1O)c1cccnc1,24,18,44,85*,-24
Fc1cc(F)c(C2SCCN2C(=S)Nc2cccc(C(F)(F)F)c2)c(F)c1 (configuration not stated),-1,-167,-67,50*,6
Cn1nc(-c2ccccn2)nc2c(=O)n(C)c(=O)nc1-2,-11,-8,13,52*,16
O=C(Nc1cc(S(=O)(=O)N2CCOCC2)ccc1Cl)c1ccncc1,10,2,13,nt,15
O=C(NCc1ccccc1F)C1CCCN1C(=O)Nc1ccc(Cl)cc1 (configuration not stated),0,-5,-3,-5,-12
CC(=O)Oc1c(C)c(=O)n(C)c2ccccc12,-18,-10,14,-12,3
SMILES,NALP3 yeast inh,TIM10 inh,tim23-1 inh,SKKanGAS inh,tim10-1 inh
CCCSc1ccc([C@H]2N[C@@](C)(C(=O)OC)[C@H]3C(=O)N(CC)C(=O)[C@@H]23)cc1,10,7,6,nt,5
COc1ccc(/C=C/C(=O)OCC(=O)Nc2cccc(S(=O)(=O)NC3=NCCCCC3)c2)cc1,7,0,12,nt,11
Cc1ccc(NC(=O)CN2C(=O)S/C(=C/c3ccc(-c4cc(C(=O)O)ccc4C)o3)C2=O)cc1C,-1,1,12,85*,24
Cc1ccc(NNC(=O)c2cc(C(C)(C)C)nn2Cc2ccccc2)cc1,25,-15,28,60*,-24
Cc1ccc(CSCC(=O)N(C)CC(=O)Nc2ccc(Cl)c(Cl)c2)cc1,15,22,15,-9,3
CC(=O)Nc1ccc(C2C(=O)c3ccccc3C2=O)cc1,8,7,22,51*,3
Cc1ccc(Cc2cnc(N3C(=N)SC(C)C3=O)s2)cc1 (configuration not stated),-4,30,5,90*,11
O=C(COC(=O)CC1SC(N2CCCC2)=NC1=O)Nc1ccc(Br)cc1 (configuration not stated),5,-11,-7,nt,9
CCOc1ccc(CCNC(=O)c2sc3nc4n(c(=O)c3c2C)CCC4)cc1,7,-1,1,-3,11
